GPR151 ag: activates the human receptor GPR151. Q8TDV0. PathHunter beta-arrestin GPR151 cells, luminescence. activation, % at 11.2 µM. 1% of 650,000 active. AID 1508602; in the data active = activation above about 4.9%
Target sequence (Q8TDV0 whole entry, looked up): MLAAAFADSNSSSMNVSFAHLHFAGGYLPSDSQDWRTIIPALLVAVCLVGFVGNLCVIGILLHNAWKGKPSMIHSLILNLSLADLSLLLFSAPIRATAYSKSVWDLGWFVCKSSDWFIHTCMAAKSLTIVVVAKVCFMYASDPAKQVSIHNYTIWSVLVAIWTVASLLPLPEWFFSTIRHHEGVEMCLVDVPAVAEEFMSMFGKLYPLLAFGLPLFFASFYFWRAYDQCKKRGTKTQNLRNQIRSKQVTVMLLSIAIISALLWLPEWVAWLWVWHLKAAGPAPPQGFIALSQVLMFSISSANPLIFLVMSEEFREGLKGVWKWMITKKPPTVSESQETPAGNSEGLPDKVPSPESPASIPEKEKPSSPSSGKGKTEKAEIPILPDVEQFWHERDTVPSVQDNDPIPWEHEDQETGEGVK
TEAD-YAP block: TEAD-YAP interaction inhibition; AID 1259422; inhibition, % at 9.12 µM; HEK-TIYL cells, TEAD-Gal4/YAP UAS-luciferase luminescence; 1.4% of 640,000 active; in the data active = inhibition above about 32%
MITF primary: human MITF inhibition, primary screen; O75030; AlphaScreen MITF homodimerization, bead proximity signal; inhibition, % at 2.6 µM; 0.91% of 650,000 active; in the data active = inhibition above about 50%
FBW7 act: activators of human E3 ligase FBW7; AlphaScreen FBW7–phospho-cyclin E peptide binding, activator screen; normalized activity (activation), % at 26.1 µM; AID 1259310; 0.13% of 650,000 active; in the data active = normalized activity above about 1.9%;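 note: purified mutant Fbw7 with reduced substrate affinity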
A number is an active result; 0 = inactive. The list is not random: actives were taken first. Their share in the collection is about 3.5%.

SMILES	GPR151 ag	TEAD-YAP block	MITF primary	FBW7 act
COc1ccccc1C1(NC(=O)CCc2c(C)noc2C)CCCC1	0	0	0	0
O=C(CCc1ccccc1)NC(c1ccc2c(c1)OCO2)c1c(O)ccc2ccccc12 (configuration not stated)	0	0	0	0
Cc1c(C(=O)N/N=C/c2ccc(O)cc2O)nnn1-c1nonc1N	0	75	0	0
COc1ccc(CCNc2nc(NC3CCC(O)CC3)nc3c2ncn3C(C)C)cc1 (configuration not stated)	0	0	0	0
CCC(C)NC(=O)c1c(C)nc2ccccn12 (configuration not stated)	0	0	0	2.1
Nn1c(SCc2c(Cl)cccc2Cl)nnc1-c1ccncc1	0	0	0	0
CCOC(=O)C1=C(C)Nc2nc(SC)nn2C1c1ccc(OC)cc1 (configuration not stated)	0	0	0	0
CCCS(=O)(=O)N1CCN(Cc2cccc(F)c2)CC1	0	0	0	0
c1ccc(CCCN2CCN(C3CCN(Cc4ccccc4)CC3)CC2)cc1	0	0	0	0
O=C(CN1Cc2ccccc2OC(c2ccccc2)C1)NCc1nc(-c2ccccc2)n[nH]1 (configuration not stated)	0	0	0	0
Cc1cc(S(=O)(=O)NCC(C)C)ccc1OCC(=O)Nc1ccc2c(c1)OCO2	0	0	0	0
COc1ccc(N2C(=O)c3ccccc3NC2c2cccc([N+](=O)[O-])c2)cc1 (configuration not stated)	0	0	0	0
O=C1CCC(N2CCCC2)CCN1Cc1ccccc1Cl (configuration not stated)	0	0	0	0
Cc1cc(C(=O)OCc2ccc(F)cc2)c2ccccc2n1	0	0	0	0
COc1ccc(Cl)cc1-n1c(=S)sc2c(=O)[nH]c(SCC(=O)NCc3ccco3)nc21	0	0	0	0
COc1ccc(CNC(=O)Nc2ccc(-c3cn[nH]c3)cc2)cc1	0	0	0	0
O=C(N/N=C/c1ccc(O)c(O)c1O)c1cccs1	0	0	54.0	0
Cc1nc2c(o1)C1(C(=O)N2C)C(C#N)=C(N)N(c2ccccc2)c2ccccc21 (configuration not stated)	0	0	0	0
O=[N+]([O-])c1ccc(Cc2nnc(-c3ccc(Cl)cc3Cl)o2)cc1	0	52	0	0
OCCn1cc(-c2ccc(Cl)cc2)cn1	0	0	0	0
COc1cccc(C2=NN3C(C2)c2cccc(OC)c2OC32CCCCC2)c1 (configuration not stated)	0	36	0	0
COCCNC(=O)C(=O)NC(C)c1ccccc1 (configuration not stated)	0	0	0	0
S=C(NCc1ccccc1)N/N=C/c1ccccn1	0	89.4	52.0	0
Cc1cc(Nc2cc(Nc3ccccc3C(N)=O)ccn2)ccc1N1CCOCC1	0	34.3	0	0
O=C(N/N=C\c1ccc(O)cc1O)C(=O)N/N=C/c1ccc(O)cc1O	0	0	68.8	0
SMILES	GPR151 ag	TEAD-YAP block	MITF primary	FBW7 act
CCN1CCN(CC(=O)Nc2ccc(C)cc2)C(=O)C1=O	0	0	0	0
COC(=O)C1=C(C(=O)OC)SC(=C2C(=S)C(C)(C)N(C(=O)c3ccccc3Cl)c3ccccc32)S1	0	0	0	0
CC(=O)Nc1ccc(Nc2nc(Nc3ccc4ncccc4c3)nc3c2ncn3C(C)C)cc1	0	36	0	0
CCn1c(N2CCC(C(=O)NC3CCN(Cc4ccccc4)CC3)CC2)nc2ccccc21	0	39.5	0	0
Cc1ccc2nc(-c3ccc(NC(=O)CSc4ncn[nH]4)cc3)sc2c1	0	73	0	0
COc1cccc(/C=N/NC(=O)CSc2cc(C)nc3ccc(C)cc23)c1O	0	43.6	0	0
O=C(CSc1nc2ccccc2o1)Nc1ccc(NC(=O)CSc2nc3ccccc3o2)c(Cl)c1	0	0	0	0
Cc1ccc(-n2cc(-c3ccccc3)c3c(NC(C)C)ncnc32)cc1	0	0	0	0
COCCNC(=S)N/N=C/c1ccc(O)c(O)c1O	0	0	107	0
COc1ccc2c(c1)c1c3n2CCN(Cc2ccccc2)C3=[N+](C)CC1	0	42	0	0
O=CN1CCc2c([nH]c3ccc(F)cc23)C12CCN(CCc1cccs1)CC2	0	0	0	0
CC(C)n1c(Oc2ccc(F)cc2)nc2c(=O)n(C)c(=O)n(C)c21	0	0	0	0
COc1cccc(Nc2nc(-c3ccc(OC)cc3OC)cs2)c1	0	64	0	0
c1ccc(CNc2nc(Nc3ccc4ncccc4c3)nc3c2ncn3-c2ccsc2)cc1	0	0	0	0
CCn1c(=O)cc(SCC(=O)NCc2cccs2)c2ccccc21	0	43.1	0	0
CN(C)C1=C(C(=O)c2ccccc2)NS(=O)(=O)c2ccccc21	0	0	0	0
c1ccc(CN2CCN(C3CCN(Cc4cccnc4)CC3)CC2)cc1	0	0	0	0
O=C(Nc1nc2ccccc2[nH]1)c1cc(F)c(F)cc1Cl	0	54	0	0
CCc1ccc(S(=O)(=O)Nc2cc3c(C(C)=O)c(C)oc3c3ccccc23)cc1	0	56	0	0
CCOC(=O)c1c(NC(=O)c2cc(-c3cccs3)on2)sc(C)c1C	0	0	0	2.8
COc1cc(N2CCOCC2)ccc1Nc1cc(Nc2ccccc2NC(C)=O)c(C(F)(F)F)cn1	0	45.5	0	0
CCOC(=O)c1sc(C)c(C(=O)NC2CCCCC2)c1N	0	0	0	0
CC(=O)c1ccc2c(c1)nc(C)n2-c1ccccc1	0	0	0	0
COC(=O)CNS(=O)(=O)c1ccc(C23CC4CC(CC(C4)C2)C3)cc1	0	0	0	0
O=C1N[C@@H](Cc2c[nH]c3ccccc23)C(=O)N2CCN(C(=O)c3ccc4ccccc4c3)C[C@H]12	0	0	0	0
SMILES	GPR151 ag	TEAD-YAP block	MITF primary	FBW7 act
COCCSc1nsc(NC(=O)Nc2cccc(C(C)=O)c2)n1	0	33	0	0
COc1ccc(Cc2cnc(NC(=O)c3ccc(C)cc3)s2)cc1	0	50	0	0
CCOc1ccc(NSc2ccccc2[N+](=O)[O-])cc1	0	0	0	0
O=C(Nc1ccccc1)c1cnc(Nc2ccc(C(F)(F)F)cc2)s1	0	0	0	0
O=C(Nc1cccnc1)c1cnn2cc(Br)cnc12	0	0	0	0
c1cc(-n2cnc3c(Nc4ccc(N5CCOCC5)cc4)nc(Nc4ccc(N5CCOCC5)cc4)nc32)cs1	0	34.8	0	0
CCOc1ccccc1NC(=O)c1cnc(N2CCN(c3ccccn3)CC2)c2ccccc12	0	55	0	0
COc1ccc(Cl)cc1NS(=O)(=O)c1cc(C)ccc1OC	0	0	0	0
Cc1cccc(NC(c2cccc(Cl)c2)c2ccc3cccnc3c2O)n1 (configuration not stated)	0	48	0	0
COc1ccc(/C=C/C(=O)c2ccc(O)cc2)cc1	0	55	0	0
CC(C)c1ccc2oc(-c3cccc(N)c3)nc2c1	0	65	0	0

Screening data from PubChem BioAssay.
